# A collection of fitness landscapes (doi:10.1016/j.celrep.2020.107928)
# The full ranking holds about 81,000 sequences; the median of “one-hybrid fitness for binding parS DNA” is about -0.17, and the highest 2% start at about 0.51. The full list was thinned out, with the highest values kept by preference.
# B1: Caulobacter ParB omega fusion; a variant is named by its letters at X, in order, B8GW30 (parent)
# chain: MESVVVGEPGMSEGRRGLGRGLSALLGEVDAAPAQAPGEQLGGSREAPIEILQRNPDQPRRTFREEDLEDLSNSIREKGVLQPILVRPSPDTAGEYQIVAGERAWRAAQRAGLKTVPIMVRELDDLAVLEIGIIENVQRADLNVLEEALSYKVLMEKFERTQENIAQTIGKSXSHVANXMRLLXLPDEVQSYLVSGELTAXHARAIAAAADPVALAKQIIEGGLSVRETEALARKAPNLSAGKSKGGRPPRVKDTDTQALESDLSSVLGLDVSIDHRGSTGTLTITYATLEQLDDLCNRLTRGI
# Variants of: B1
# Test: one-hybrid fitness for binding parS DNA (scaled: cognate 1, non-cognate 0); higher = stronger binding
# Settings: with parS DNA site
# How it was run: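 Pre- and post-selection plasmids were Illumina-sequenced, three replicate libraries were pooled, and any variant with under 10 reads was removed. The libraries were Caulobacter ParB with four specificity codons randomised, selected in E. coli USO through a HIS3 reporter whose site is 19 bp from the promoter. Cells grew 48 hours at 37°C on M9 without histidine, with 0.1 mM IPTG and 5 mM 3-AT. Fitness is the log change in variant-to-wild-type read ratio, rescaled against cognate and non-cognate.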
row,Variant,one-hybrid fitness for binding parS DNA
1,TVTE,≤ 0.2
2,HTAD,≤ 0.2
3,AGDD,≤ 0.2
4,KANA,≤ 0.2
5,WSQY,≤ 0.2
6,NLNG,≤ 0.2
7,DWLT,≤ 0.2
8,RAFY,0.499
9,RAAP,≤ 0.2
10,RAAN,0.448
11,RAFR,≤ 0.2
12,RAAG,1
13,RAFG,0.978
14,KYLA,≤ 0.2
15,TKWY,≤ 0.2
16,KNQS,≤ 0.2
17,CSRV,≤ 0.2
18,ATTE,≤ 0.2
19,WMPS,≤ 0.2
20,CPLP,≤ 0.2
21,GALY,≤ 0.2
22,NGLG,≤ 0.2
23,RQQK,≤ 0.2
24,RQGM,0.287

row,Variant,one-hybrid fitness for binding parS DNA
1,RQQQ,≤ 0.2
2,RQQC,0.951
3,RQSC,0.968
4,RQGC,0.916
5,RQGK,≤ 0.2
6,RQHC,0.946
7,RQHM,0.325
8,RQHR,≤ 0.2
9,RQSY,0.465
10,RQSQ,≤ 0.2
11,KYCL,≤ 0.2
12,AFDN,≤ 0.2
13,GKGS,≤ 0.2
14,WSNM,≤ 0.2
15,GTTW,≤ 0.2
16,ACNL,≤ 0.2
17,CRNF,≤ 0.2
18,SNIR,≤ 0.2
19,RQLQ,≤ 0.2
20,RQRY,0.504
21,RQCK,≤ 0.2
22,RQLY,0.442
23,RQYF,0.256
24,RQCQ,≤ 0.2

row,Variant,one-hybrid fitness for binding parS DNA
1,RQCC,0.874
2,RQRF,0.247
3,RQYC,0.94
4,RQRC,0.943
5,RQLC,0.952
6,RQYR,≤ 0.2
7,VAQC,≤ 0.2
8,FEDR,≤ 0.2
9,QQVS,≤ 0.2
10,VEHM,≤ 0.2
11,CAAW,≤ 0.2
12,APPF,≤ 0.2
13,YVRD,≤ 0.2
14,RQWD,≤ 0.2
15,RQWC,0.797
16,RQWN,0.286
17,CVQT,≤ 0.2
18,RFFS,0.841
19,RFFP,≤ 0.2
20,RFAD,≤ 0.2
21,RFAH,≤ 0.2
22,RFFD,≤ 0.2
23,RFAS,0.976
24,LQNH,≤ 0.2

row,Variant,one-hybrid fitness for binding parS DNA
1,TREM,≤ 0.2
2,DHQQ,≤ 0.2
3,STCC,≤ 0.2
4,RTCQ,≤ 0.2
5,RICQ,0.256
6,RTCK,≤ 0.2
7,RMCN,0.389
8,RICY,0.492
9,RMCH,0.262
10,RICG,0.976
11,RTCG,0.999
12,RSCG,0.966
13,RSCQ,≤ 0.2
14,RMCG,1.04
15,RDCG,≤ 0.2
16,ECVT,≤ 0.2
17,WSQP,≤ 0.2
18,VYQR,≤ 0.2
19,KDPE,≤ 0.2
20,DISI,≤ 0.2
21,KTLW,≤ 0.2
22,RECG,0.221
23,RLCM,0.342
24,RLCF,0.27

row,Variant,one-hybrid fitness for binding parS DNA
1,RCCG,1.03
2,RLCG,1
3,RPCG,≤ 0.2
4,PASK,≤ 0.2
5,CNGG,≤ 0.2
6,SRGF,≤ 0.2
7,AQNP,≤ 0.2
8,TPWY,≤ 0.2
9,KCYT,≤ 0.2
10,VISS,≤ 0.2
11,QETP,≤ 0.2
12,PTTA,≤ 0.2
13,DTNY,≤ 0.2
14,RYMD,≤ 0.2
15,RYMN,0.395
16,RYMT,0.887
17,RYML,≤ 0.2
18,RYMK,≤ 0.2
19,RYMR,≤ 0.2
20,RYMG,0.971
21,RYMS,0.963
22,RYMH,≤ 0.2
23,RYMC,0.994
24,RYMP,≤ 0.2

row,Variant,one-hybrid fitness for binding parS DNA
1,RYMQ,≤ 0.2
2,LCMG,≤ 0.2
3,NWQY,≤ 0.2
4,NQMR,≤ 0.2
5,DFGS,≤ 0.2
6,NLVV,≤ 0.2
7,TGGR,≤ 0.2
8,HAMN,≤ 0.2
9,WKPV,≤ 0.2
10,DGVM,≤ 0.2
11,RPCN,≤ 0.2
12,APGA,≤ 0.2
13,LMVR,≤ 0.2
14,EFNL,≤ 0.2
15,WIWS,≤ 0.2
16,RDCC,≤ 0.2
17,RSCC,0.915
18,RCCC,0.959
19,RSCD,≤ 0.2
20,RPCC,≤ 0.2
21,RSCP,≤ 0.2
22,RRIP,≤ 0.2
23,RRPF,≤ 0.2
24,RRIG,0.908

row,Variant,one-hybrid fitness for binding parS DNA
1,RRPG,0.891
2,RRIM,≤ 0.2
3,RRPQ,≤ 0.2
4,TAAL,≤ 0.2
5,KHMS,≤ 0.2
6,RYTY,0.429
7,RYTR,≤ 0.2
8,RYTC,0.903
9,RYTT,0.884
10,RYTG,0.992
11,RYTP,≤ 0.2
12,RYTH,≤ 0.2
13,RYTD,≤ 0.2
14,RYTM,0.295
15,RYTK,≤ 0.2
16,RYTN,0.429
17,RYTS,0.904
18,RFHK,≤ 0.2
19,NTHH,≤ 0.2
20,YAER,≤ 0.2
21,SRAR,≤ 0.2
22,DHRG,≤ 0.2
23,WTKG,≤ 0.2
24,TPGV,≤ 0.2

row,Variant,one-hybrid fitness for binding parS DNA
1,PQLQ,≤ 0.2
2,RWFK,≤ 0.2
3,KWFG,≤ 0.2
4,RWFG,0.615
5,RWAF,≤ 0.2
6,RWAG,0.72
7,RWAM,≤ 0.2
8,TYPT,≤ 0.2
9,MSSI,≤ 0.2
10,DTPG,≤ 0.2
11,HKES,≤ 0.2
12,ANPQ,≤ 0.2
13,WNSC,≤ 0.2
14,RNDP,≤ 0.2
15,RNDS,0.823
16,RNDN,0.226
17,RNNP,≤ 0.2
18,RNNS,0.969
19,RNND,≤ 0.2
20,HDLV,≤ 0.2
21,IGRI,≤ 0.2
22,WCIS,≤ 0.2
23,PFSI,≤ 0.2
24,AYDD,≤ 0.2

row,Variant,one-hybrid fitness for binding parS DNA
1,RKLY,0.402
2,RKGG,0.937
3,RKQM,≤ 0.2
4,RKYG,0.952
5,RKLG,0.964
6,RKQG,0.913
7,RKYD,≤ 0.2
8,RKQR,≤ 0.2
9,RKGP,≤ 0.2
10,RKYN,0.297
11,RKLK,≤ 0.2
12,RKGH,≤ 0.2
13,ASNF,≤ 0.2
14,STMD,≤ 0.2
15,THAI,≤ 0.2
16,HFAT,≤ 0.2
17,VNIM,≤ 0.2
18,GRPC,≤ 0.2
19,ANQN,≤ 0.2
20,HYCT,≤ 0.2
21,RKHF,≤ 0.2
22,RKRG,0.851
23,RKCM,0.286
24,RKRD,≤ 0.2

row,Variant,one-hybrid fitness for binding parS DNA
1,RKRP,≤ 0.2
2,RKHG,0.925
3,RKCQ,≤ 0.2
4,RKCG,0.971
5,RKHR,≤ 0.2
6,QYTT,≤ 0.2
7,HLKG,≤ 0.2
8,TWTY,≤ 0.2
9,QNAG,≤ 0.2
10,GTTH,≤ 0.2
11,SETA,≤ 0.2
12,TDDG,≤ 0.2
13,QFHD,≤ 0.2
14,RMRM,0.379
15,RMNT,0.904
16,RMNF,0.237
17,RMGF,0.269
18,RMDF,0.223
19,RMGT,0.937
20,RMDT,0.794
21,RMND,≤ 0.2
22,RMRQ,≤ 0.2
23,RMGK,≤ 0.2
24,RMRT,0.812

row,Variant,one-hybrid fitness for binding parS DNA
1,RMDL,≤ 0.2
2,GTPS,≤ 0.2
3,EHHI,≤ 0.2
4,KHQH,≤ 0.2
5,PMNI,≤ 0.2
6,RECV,≤ 0.2
7,NATT,≤ 0.2
8,LRNV,≤ 0.2
9,MRHY,≤ 0.2
10,KGRF,≤ 0.2
11,YADG,≤ 0.2
12,YTRC,≤ 0.2
13,QWHV,≤ 0.2
14,RMYT,0.923
15,RMSM,0.37
16,RMQT,0.921
17,RMST,0.945
18,RMYP,≤ 0.2
19,RMYD,≤ 0.2
20,RMQP,≤ 0.2
21,RMSF,0.258
22,RMQD,0.318
23,VHYL,≤ 0.2
24,ADVS,≤ 0.2

row,Variant,one-hybrid fitness for binding parS DNA
1,GAPV,≤ 0.2
2,SQVL,≤ 0.2
3,AMKY,≤ 0.2
4,GIMG,≤ 0.2
5,SACQ,≤ 0.2
6,RWLW,≤ 0.2
7,RMAS,0.991
8,RMAN,0.46
9,RMFS,1.07
10,RMAH,0.282
11,RMFP,≤ 0.2
12,RMFD,≤ 0.2
13,PWEY,≤ 0.2
14,LATA,≤ 0.2
15,RLDI,≤ 0.2
16,ENYW,≤ 0.2
17,AEQK,≤ 0.2
18,RYAS,0.917
19,RYFP,≤ 0.2
20,RYFS,1.02
21,RYAP,≤ 0.2
22,RYFN,0.425
23,RYAH,≤ 0.2
24,PWFC,≤ 0.2

row,Variant,one-hybrid fitness for binding parS DNA
1,RMDP,≤ 0.2
2,RMLN,0.439
3,RMRN,0.418
4,RMLS,1.04
5,RMDS,1.02
6,RMDY,0.405
7,RMRP,≤ 0.2
8,RMLH,0.275
9,RMNY,0.529
10,RMDD,≤ 0.2
11,RMRS,0.868
12,FDLP,≤ 0.2
13,LARN,≤ 0.2
14,YKTN,≤ 0.2
15,PMMG,≤ 0.2
16,TDRN,≤ 0.2
17,IALI,≤ 0.2
18,HAQR,≤ 0.2
